From PubChem BioAssay (EPA / NIEHS) come the findings set out here.

What is called AC50 is the concentration giving half of the maximal activity seen.

Records with an inconclusive call do not appear. Active and inactive are the calls of the source. How the source made its calls: active means hit-call score of the fitted dose curve at least 0.9, where 1 is the maximum; inconclusive means response in the unintended direction; inactive means score below 0.9.

The nature of this assay: ACEA_ER_AUC_viability: ACEA Biosciences xCELLigence Real-Time Cell Analysis on Estrogen Receptor Agonism for Viability (AID 2283782).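 Further: continuous compound exposure with impedance area under curve over 80 h.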 On the procedure: ACEA_ER is a cell-based, single-readout assay that uses T47D, a human breast cell line, with measurements taken at 80 hours after chemical dosing in a 96-well plate, although TO2 (mc0.srcf) used a 384-well plate. Differences in plate size can be ignored given data normalization.ACEA_ER_AUC_viability is one of two assay component(s) measured or calculated from the ACEA_ER assay. It is designed to make measurements of real-time cell-growth kinetics, a form of growth reporter, as detected with electrical impedance signals by Real-Time Cell Electrode Sensor (RT-CES) technology.Data from the assay component ACEA_ER_AUC_viability was analyzed in the positive analysis fitting direction relative to DMSO as the negative control and baseline of activity. Using a type of growth reporter, loss-of-signal activity can be used to understand changes in the viability. Furthermore, this assay endpoint can be referred to as a secondary readout, because this assay has produced multiple assay endpoints where this one serves a viability function. To generalize the intended target to other relatable targets, this assay endpoint is annotated to the cell cycle intended target family, where the subfamily is cytotoxicity.
The xCELLigence system Multi-E-Plate stations were used to measure the time-dependent response to chemicals. Each compound was tested in an eight-point, 1:4 serial dilution series starting at a maximum final concentration of 100 uM. A maximum starting concentration of 0.5% DMSO was present in the 100 uM chemical samples and was diluted along with the test article dilution series. The screen was performed in biological duplicate using two separate, 96-well, E-Plates 96 for each dilution series (n = 2). Positive controls (MG132 and E2) and a negative control (assay media) were tested in quadruplicate on each testing plate. Then, 0.5% and 0.125% DMSO were tested in duplicates in each plate to serve as solvent controls for the 2 highest concentrations of testing compounds: 100 uM and 25 uM. Reference compounds were tested with 8 concentrations with 1:5 serial dilutions. All screening was carried out by ACEA Biosciences, Inc. (San Diego, CA). T-47D cells purchased from ATCC were maintained in RPMI1640 media supplemented with 10% characterized fetal bovine serum (FBS). Before screening, T-47D cells were preconditioned in assay medium: phenol red-free RPMI1640 supplemented with 10% charcoal-stripped FBS. Cells were then detached and seeded in E-Plates 96 in assay medium. After overnight monitoring of growth once every hour, compounds were added to […] cells and remained in the medium until the end of the experiment. Cellular responses were then recorded once every 5 min for the first 5 h, and once every hour for an additional 100 h.
`CCCCCCOC(=O)CCCCC`: the compound was classed as inactive. The same measure, in the same setting: under `CC1(C)C(=O)N(Br)C(=O)N1Cl` stands “inactive”.

Consider `Nc1cc([N+](=O)[O-])ccc1O`, for which the AC50 is 9.92 µM (active). With `NCCCN1CCOCC1`, the outcome was inactive. As to `Nc1ccc(F)c([N+](=O)[O-])c1`, the AC50 is 26.5 µM (active).

Take `Nc1cc([N+](=O)[O-])ccc1Cl`: the AC50 is 76.3 µM (active). For `Nc1ccc(S(=O)(=O)O)c(N)c1`, the compound was classed as inactive. Take `CC(=O)OCc1ccc2c(c1)OCO2`: the call was inactive.

As to `CCCCCC(=O)OCCc1ccccc1`, the AC50 is 78.9 µM (active). For `CC(C)(C)C(=O)c1ccccc1`, the compound was called inactive. For `CCCOCC(C)O` (stereo not given), the compound was classed as inactive. For `CCCCC/C=C/C=C/C=O`, the AC50 was 81.1 µM (active). In the case of `CC(=O)/C=C/C1=C(C)CCCC1(C)C`, the AC50 is 9.92 µM (active). Regarding `CN(C)CCOCCN(C)C`, the outcome was inactive. Consider `CCCCNC(=O)NS(=O)(=O)c1ccc(C)cc1`, for which the call was inactive. Turning to `C=C(C)C(=O)O`, the compound was classed as inactive.

On to `CC(C)[C@@H]1CC[C@@H](C)CC1=O`, for which the compound was classed as inactive.

Take `Nc1ccc(S(N)(=O)=O)cc1`: the call was inactive. In the case of `O=C(Cl)c1cccc(C(=O)Cl)c1`, the outcome was inactive. Turning to `CCCCO`, the AC50 is 35.2 µM (active). On to `NCCNCCN`, for which the compound was called inactive. For `CC(C)(N)CO`, the compound was classed as inactive. Regarding `O=Nc1ccc(Nc2ccccc2)cc1`, the AC50 was 11.1 µM (active). In the case of `CCC(=O)OCCC(C)CCC=C(C)C` (stereo not given), the AC50 was 78.6 µM (active). `CC(CCO)CCCC(C)(C)O` (stereo not given): the AC50 is 50.5 µM (active). As to `O=c1oc(=O)c2cc3c(=O)oc(=O)c3cc12`, the call was inactive. Same read-out and setting: under `CO[Si](C)(OC)c1ccccc1` stands “inactive”. For the compound `O=C(O)CCCCCCCCCCC(=O)O`, the AC50 was 37.7 µM (active). In the case of `O=C1CCc2ccccc2O1`, the half-maximal activity concentration (AC50) was 38 µM (active).

For the compound `C[Si](O[Si](C)(C)C)O[Si](C)(C)C`, the result was inactive. As for `CC(CC(C)(C)C)CC(C)(C)CC(C)(C)C` (stereo not given), the compound was classed as inactive. Still for that read-out and setting: under `CSc1nc(NC2CC2)nc(NC(C)(C)C)n1` stands “inactive”. As to `Nc1cc(N)cc(C(=O)O)c1`, the result was inactive.

Turning to `CC1CC(OC(=O)c2ccccc2O)CC(C)(C)C1` (stereo not given), the AC50 was 78.4 µM (active). Take `CC1CCC(C(C)(C)O)CC1` (stereo not given): the result was inactive. Regarding `OCCN1CCNCC1`, the compound was classed as inactive. On to `c1ccc2[nH]ccc2c1`, for which the result was inactive. Regarding `O=c1[nH]nnc2ccccc12`, the call was inactive. Consider `C=CCOC(=O)CCC1CCCCC1`, for which the AC50 is 75.5 µM (active). Turning to `O=C1CCCCCCCCCCOCCCCO1`, the AC50 was 55.4 µM (active).
